Test results: PubChem BioAssay (Tox21)
Results filed as inconclusive are left out. A number with no mark means an inactive call. Calls of active or inactive are those of the source. Calls follow the shape of the full dose curve.

assay: Nuclear factor erythroid 2-related factor 2/antioxidant responsive element (Nrf2/ARE) small molecule agonists: luciferase reporter gene qHTS assay in human keratinocytes (AID 1919969); conditions: KeratinoSens HaCaT ARE-luciferase, luminescence, 24 h; series mostly up to 92.4 µM; activity, positive = activation: at the top concentration; also: nearly all actives have a fitted effect of over 35% in size
From the text: National Center for Advancing Translational Sciences [NCATS]
Division of Preclinical Innovation [DPI]
U.S. Environmental Protection Agency [EPA]
National Institutes of Environmental Health Sciences [NIEHS]
National Toxicology Program [NTP]
U.S. Food and Drug Administration [FDA]
Oxidative stress has been implicated in the pathogenesis of a variety of diseases ranging from cancer to neurodegeneration. The antioxidant response element (ARE) signaling pathway plays an important role in the amelioration of oxidative stress. The KeratinoSens (Givaudan, Switzerland) is an in vitro test method which quantifies luciferase induction as a measure of activation of Keap1-Nrf2-antioxidationt/electrophile response element (ARE) dependant pathway in HaCaT human keratinocytes stably transfected with a selectable plasmid. The KeratinoSens assay is a cell-based assay with a reporter cell line to detect potential skin sensitizers by their ability to induce the Nrf2/ARE-response. The activation of the report gene under culture conditions can be detected by ONE-Glo Luciferase Assay System (Promega, Madison, WI). This cell line has been used to screen the Tox21 10K compound library to identify agonists that induce oxidative stress. The cytotoxicity of the Tox21 compound library against the KS-ARE cell line was tested in parallel by measuring the cell viability using CellTiter- Fluor assay system (Promega, Madison, WI) in the same wells.
HaCaT derived cell line KeratinoSens were dispensed at 1,500 cells/5uL/well in 1536-well white wall/solid bottom plates using a Multidrop Combi (ThermoFisher Scientific, Waltham, MA) dispenser. After the assay plates were incubated at 37 C/5% CO2 for 5 h, 23 nL of compounds dissolved in DMSO, positive controls or DMSO only was transferred to the assay plate by a pintool workstation (Kalypsys, San Diego, CA). The plates were incubated at 37 C/5% CO2 for 23 h, followed by addition of 1uL/well of CellTiter-Fluor reagent into the assay plates using a Flying Reagent Dispenser (Aurora Discovery, San Diego, CA) for cell viability readout that measures cytotoxicity. After 1 h incubation at 37 C/5% CO2 the fluorescence intensity was measured using a ViewLux (PerkinElmer, Shelton, CT) plate reader. Then 4uL/well of One-Glo were added using a Flying Reagent Dispenser. After the plates were incubated at room temperature for 30 min, the luminescence intensity in the assay plates was measured using ViewLux plate reader.
% is scaled to controls: 0 for no effect and ±100 for the full control effect; potency is read from the fitted curve at half-maximal effect.

Structure (SMILES)	activity, positive = activation	Potency
N#CC(CCc1ccc(Cl)cc1)(Cn1cncn1)c1ccccc1 (stereo not given)	23.9%	–
O=[N+]([O-])c1cc(C(F)(F)F)c(Cl)c([N+](=O)[O-])c1Cl	–	9.69 µM (active)
NNCCO	-3.63%	–
CN(C)C1CSSSC1	–	61.1 µM (active)
CCC1COC(Cn2cncn2)(c2ccc(Cl)cc2Cl)O1 (stereo not given)	0.18%	–
Cc1ccc(N(SC(F)(Cl)Cl)S(=O)(=O)N(C)C)cc1	–	7.7 µM (active)
O=[N+]([O-])c1cccc2c([N+](=O)[O-])cccc12	–	61.4 µM (active)
O=C1NCN(c2ccccc2)C12CCN(CC1COc3ccccc3O1)CC2 (stereo not given)	26.3% [at 42.5 µM]	–
N#Cc1c(Cl)cccc1Cl	-3.54%	–
CC(=O)O[C@H]1CC[C@@]2(C)C(=CC[C@@H]3[C@@H]2CC[C@]2(C)C(=O)CC[C@@H]32)C1	2.95%	–
O=S1(=O)OCC2C(CO1)C1(Cl)C(Cl)=C(Cl)C2(Cl)C1(Cl)Cl (stereo not given)	–	24.3 µM (active)
CC(C)CC(C)N (stereo not given)	-6.83%	–
C[C@]12CC[C@H]3[C@@H](CCC4=CC(=O)CC[C@@]43C)[C@@H]1CC[C@@H]2O	-7.38%	–
CCC[N+](CCC)(CCC)CCC	-0.381%	–
CNC(=O)CSP(=O)(OC)OC	-0.194%	–
OC(Cc1ccccc1Cl)(Cn1[nH]cnc1=S)C1(Cl)CC1 (stereo not given)	–	10.9 µM (active)
CCN(CC)CCc1c[nH]c2ccccc12	16.3%	–
CC(C)C(=O)Cl	-4.36%	–
O=C(Nc1ccc(F)cc1F)c1cccnc1Oc1cccc(C(F)(F)F)c1	11.4%	–
COc1cccc(C(=O)NN(C(=O)c2cc(C)cc(C)c2)C(C)(C)C)c1C	-14.7%	–

Structure (SMILES)	activity, positive = activation	Potency
CCOC(=O)COc1ccc(Cl)cc1Cl	2.51%	–
CC(Cc1ccc2c(c1)OCO2)NO (stereo not given)	5.65%	–
CCN(CC)C(C)C(=O)c1ccccc1 (stereo not given)	-4.81% [at 42.5 µM]	–
COc1ccc2c(C(=O)c3ccc(Cl)cc3)c(C)n(CC(=O)O)c2c1	-1.94% [at 42.5 µM]	–
O=CNC(N1CCN(C(NC=O)C(Cl)(Cl)Cl)CC1)C(Cl)(Cl)Cl (stereo not given)	2.19%	–
CCOC(=O)CC(=O)CCl	–	68.6 µM (active)
O=NN1CCNCC1	–	76.1 µM (active)
O=C1OC(c2ccc(O)c(S(=O)(=O)O)c2)(c2ccc(O)c(S(=O)(=O)O)c2)c2c(Br)c(Br)c(Br)c(Br)c21	–	8.41 µM (active)
C[CH2][Hg][N]1C(=O)C2C(C1=O)C1(Cl)C(Cl)=C(Cl)C2(Cl)C1(Cl)Cl (stereo not given)	–	2.91 µM (active)
CC(C)NCC(O)c1ccccc1Cl (stereo not given)	-4.65% [at 42.5 µM]	–
CC(=O)C(Cl)C(=O)N(C)C (stereo not given)	–	68.6 µM (active)
CN1C[C@@H](NS(=O)(=O)N(C)C)C[C@@H]2c3cccc4c3c(cn4C)C[C@H]21	0.47% [at 42.5 µM]	–
Nc1ccc([N+](=O)[O-])cc1	–	24.3 µM (active)
BrCCCBr	1.47%	–
C=COC(C)=O	0.283%	–
Clc1ccc(CCC(Cn2ccnc2)Sc2c(Cl)cccc2Cl)cc1 (stereo not given)	–	13.3 µM (active)
CCCCOC(C)=O	-0.801%	–
CC(Cc1ccccc1)N(C)Cc1ccco1 (stereo not given)	1.05% [at 42.5 µM]	–
COP(=S)(OC)Oc1ccc([N+](=O)[O-])cc1Cl	19.3%	–
ClCC(Cl)Cl	-1.15%	–
